For 40 compounds, inhibition results are on record in PubChem BioAssay.

Values without a mark were called inactive. Activity calls are given as the source filed them. Cut-off read from the data, not from the text of the source, unless noted: active = inhibition above about 44%; inactive = the rest.

Sequence of Steroidogenic factor 1 (Homo sapiens) (Q13285 whole entry, looked up): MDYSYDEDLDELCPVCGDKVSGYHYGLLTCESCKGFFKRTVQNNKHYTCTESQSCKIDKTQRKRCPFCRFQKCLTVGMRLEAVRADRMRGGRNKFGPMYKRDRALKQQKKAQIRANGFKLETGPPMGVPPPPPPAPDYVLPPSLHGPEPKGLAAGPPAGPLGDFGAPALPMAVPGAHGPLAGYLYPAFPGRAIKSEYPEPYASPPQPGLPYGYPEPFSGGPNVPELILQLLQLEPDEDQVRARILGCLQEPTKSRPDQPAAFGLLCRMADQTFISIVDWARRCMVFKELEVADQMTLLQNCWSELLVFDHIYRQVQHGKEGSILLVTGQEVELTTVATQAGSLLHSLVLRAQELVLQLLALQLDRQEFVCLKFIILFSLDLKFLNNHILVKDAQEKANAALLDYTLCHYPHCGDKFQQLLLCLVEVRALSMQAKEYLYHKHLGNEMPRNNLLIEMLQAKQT

The first assay concerns the target Steroidogenic factor 1 (Homo sapiens) (UniProt Q13285). As to the kind of experiment: inverse agonism at SF1 nuclear receptor – cell-based, luminescence, high throughput, counter-screen for LRH-1 inverse agonist project (AID 651614).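 Note: cells cotransfected with StAR promoter reporter and SF1 expression vector; 0% = vehicle on cells with receptor and 100% = vehicle on cells lacking receptor.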 The settings on record: cell-based SF1 luciferase reporter, at 3.6 µM, active compounds read high.
Regarding `CSc1ccc(COC(=O)c2cc([N+](=O)[O-])ccc2N2CCOCC2)cc1`, the inhibition (as a rule, the drop in the measured response relative to a control, in per cent) was 65.8% (active).
With `C#Cc1ccc(NC(=O)C2(C)CCN2C(=O)Cc2ccc(C(C)(C)C)cc2)cc1` (stereo not given), the inhibition was 39%.
Still for that read-out and setting: under `COc1ccc(CCNC(=O)CSc2nn3c(=O)c(C)nnc3s2)cc1OC` stands 47.2% (active); under `COc1ccc2nc(N3CCC(O)CC3)c(C#N)cc2c1`, 44.9% (active).
Still for that read-out and setting: under `Cc1ccc(-n2c(SCC(=O)NCc3ccco3)nc3sc4c(c3c2=O)CC(C)(C)SC4)cc1` stands 44.8% (active).
For the compound `CCCCNC(=O)COC(=O)c1c2c(nc3ccccc13)/C(=C\c1cccs1)CC2`, the inhibition was 12.3%.
On the same count and under the same terms, then `Cc1ccc(-c2nn3c(C)nnc3s2)cc1NC(=O)c1ccco1`, with 60.7% (active).
Regarding `CC(C)=NOc1cc(NC(=O)CCl)cc([N+](=O)[O-])c1`, the inhibition was 56.4% (active).
Turning to `Cc1onc(-c2ccccc2)c1C(=O)O/N=C(\N)c1ccc([N+](=O)[O-])o1`, the inhibition is 61.9% (active).
On to `COC(=O)c1c(NC(=O)c2ccco2)sc2c1CCN(C(C)=O)C2`, for which the inhibition is 44.7% (active).
Consider `CC(=O)Nc1ccc(NC(=O)CSc2nc3nc(-c4cccs4)cc(C(F)(F)F)c3c(=O)[nH]2)cc1`, for which the inhibition is 49.2% (active).
`NC(=O)CC[C@H](NC(=O)c1ccc(F)cc1)C(=O)OCC(=O)Nc1ccc(N2CCOCC2)cc1`: the inhibition is 47.9% (active).
As for `Oc1ccccc1-c1nc(NCC2CCCO2)c2ccccc2n1` (stereo not given), the inhibition was 58% (active).
Turning to `CCCOc1ccc(NC(=O)CC2C(=O)N(C)C(=S)N2Cc2ccc3c(c2)OCO3)cc1` (stereo not given), the inhibition was 53.2% (active).
Consider `O=C(N/N=C/c1cc2c3c(c1O)CCCN3CCC2)c1ccccc1O`, for which the inhibition is 87.2% (active).
As to `CC(CCc1ccccc1)NC(=O)COc1ccc(S(=O)(=O)N2CCOCC2)cc1[N+](=O)[O-]` (stereo not given), the inhibition is 31.7%.
Regarding `Cc1ccc(NC(=O)COC(=O)c2cc(=O)c3ccccc3o2)c(Br)c1`, the inhibition is 51.1% (active).
Regarding `O=C(Nc1cc(C(F)(F)F)ccc1-n1cncn1)c1ccc([N+](=O)[O-])o1`, the inhibition was 49.1% (active).
With `N#CCSc1ccccc1NC(=O)CN1C(=O)C2CC=CCC2C1=O` (stereo not given), the inhibition was 60.2% (active).
Still for that read-out and setting: under `CC(Nc1ncnc2sccc12)c1ccccc1` (stereo not given) stands 64.9% (active); under `Cc1nn(Cc2ccc(Cl)cc2)c(C)c1NC(=O)c1noc2c1CCCCC2`, 54.7% (active).
With `Cc1cc(SC#N)cc(C)c1NC(=O)CCl`, the inhibition is 50.9% (active).
The same measure, in the same setting: under `COc1cccc(-c2cc(NC=O)c3ncc(-c4ccc(C(C)=O)cc4)n3c2)c1` stands 60.1% (active); under `Cc1ccc(NC(=O)CSc2sc3c(O)cc(=O)[nH]c3c2C#N)c(F)c1`, 41.9%.
Still for that read-out and setting: under `Cc1ccccc1C(=O)NC1CCN(CC(=O)Nc2ccc(Br)cc2)CC1` stands 53.4% (active); under `COc1ccc(OCc2nnc3n2N=C(c2ccc(C)cc2)CS3)cc1`, 28.9%; under `Cc1c(Cl)cccc1NC(=O)CNc1ccccc1F`, 40.6%.
Same read-out and setting: under `O=C(c1ccccc1)N(NC(=O)C(O)(c1ccccc1)c1ccccc1)c1cccc(F)c1` stands 53% (active); under `CC(=O)Nc1cc(-c2cccc(F)c2)cn2c(-c3ccc(S(C)(=O)=O)cc3)cnc12`, 54.6% (active); under `O=[N+]([O-])c1ccc(N2CCCCC2)nc1N1CCCCC1`, 51.2% (active).
As for `O=C(NC1CCC(CC2CCC(NC(=O)C(Cl)Cl)CC2)CC1)C(Cl)Cl` (stereo not given), the inhibition is 62% (active).
As for `O=C(Nc1ccccc1C(=O)NCCCn1ccnc1)c1ccccc1`, the inhibition was 42.1%.
On the same count and under the same terms, then `Clc1ccc(COc2cccc(CNCc3ccncc3)c2)cc1`, with 57.7% (active); and `COc1ccc(NC(=O)/C(Cl)=C(/Cl)S(=O)Cc2ccc(Cl)cc2)cn1` (stereo not given), with 84.6% (active).
For the compound `Cc1nc2ccccc2n1/N=C/c1ccc([N+](=O)[O-])s1`, the inhibition was 71.4% (active).
The same measure, in the same setting: under `CCOc1ccc(CCNC(=O)COC(=O)c2nc(Cl)ccc2Cl)cc1OCC` stands 28.2%; under `CCC(=O)Nc1nnc(SCC(=O)NCCc2ccc(OC)c(OC)c2)s1`, 57.3% (active).
The same measure, in the same setting: then `CCOc1ccc(CCNC(=O)COC(=O)c2cc(S(=O)(=O)N3CCOCC3)ccc2F)cc1OCC`, with 57.1% (active); and `CCOc1cc(/C=C2\C(=N)N3N=C(C)SC3=NC2=O)ccc1OCCOc1cccc(OC)c1`, with 40.2%.
As for `CCC(NC(=O)CCl)c1ccc(C)cc1` (stereo not given), the inhibition is 53.9% (active).

Tested on in a further assay: not listed separately
As to the kind of experiment: compounds suppressing VP16-driven luciferase signal – cell-based, luminescence, high throughput, counter-screen for LRH-1 inverse agonist project (AID 651615; in the data active = inhibition above about 33%). The settings on record: Gal4-VP16 luciferase reporter cells, at 3.6 µM, active compounds read high. (A counterscreen serves to expose hits that act by an unwanted route or on another target.)
For `CSc1ccc(COC(=O)c2cc([N+](=O)[O-])ccc2N2CCOCC2)cc1`, the inhibition is 36.6% (active).
Take `C#Cc1ccc(NC(=O)C2(C)CCN2C(=O)Cc2ccc(C(C)(C)C)cc2)cc1` (stereo not given): the inhibition was 43.9% (active).
With `COc1ccc(CCNC(=O)CSc2nn3c(=O)c(C)nnc3s2)cc1OC`, the inhibition was -10.1%.
The same measure, in the same setting: then `COc1ccc2nc(N3CCC(O)CC3)c(C#N)cc2c1`, with -30.6%.
Same read-out and setting: under `Cc1ccc(-n2c(SCC(=O)NCc3ccco3)nc3sc4c(c3c2=O)CC(C)(C)SC4)cc1` stands 6.61%.
Still for that read-out and setting: then `CCCCNC(=O)COC(=O)c1c2c(nc3ccccc13)/C(=C\c1cccs1)CC2`, with 26.5%; and `Cc1ccc(-c2nn3c(C)nnc3s2)cc1NC(=O)c1ccco1`, with -12.3%.
For `CC(C)=NOc1cc(NC(=O)CCl)cc([N+](=O)[O-])c1`, the inhibition is 13%.
On the same count and under the same terms, then `Cc1onc(-c2ccccc2)c1C(=O)O/N=C(\N)c1ccc([N+](=O)[O-])o1`, with -9.42%; and `COC(=O)c1c(NC(=O)c2ccco2)sc2c1CCN(C(C)=O)C2`, with -41%; and `CC(=O)Nc1ccc(NC(=O)CSc2nc3nc(-c4cccs4)cc(C(F)(F)F)c3c(=O)[nH]2)cc1`, with -4.54%.
Still for that read-out and setting: then `NC(=O)CC[C@H](NC(=O)c1ccc(F)cc1)C(=O)OCC(=O)Nc1ccc(N2CCOCC2)cc1`, with -8.19%; and `Oc1ccccc1-c1nc(NCC2CCCO2)c2ccccc2n1` (stereo not given), with -8%.
On the same count and under the same terms, under `CCCOc1ccc(NC(=O)CC2C(=O)N(C)C(=S)N2Cc2ccc3c(c2)OCO3)cc1` (stereo not given) stands 5.2%; under `O=C(N/N=C/c1cc2c3c(c1O)CCCN3CCC2)c1ccccc1O`, 70.4% (active).
`CC(CCc1ccccc1)NC(=O)COc1ccc(S(=O)(=O)N2CCOCC2)cc1[N+](=O)[O-]` (stereo not given): the inhibition is 24.5%.
Turning to `Cc1ccc(NC(=O)COC(=O)c2cc(=O)c3ccccc3o2)c(Br)c1`, the inhibition was 2.1%.
For `O=C(Nc1cc(C(F)(F)F)ccc1-n1cncn1)c1ccc([N+](=O)[O-])o1`, the inhibition is -15.7%.
Still for that read-out and setting: under `N#CCSc1ccccc1NC(=O)CN1C(=O)C2CC=CCC2C1=O` (stereo not given) stands -7.26%; under `CC(Nc1ncnc2sccc12)c1ccccc1` (stereo not given), 57.7% (active); under `Cc1nn(Cc2ccc(Cl)cc2)c(C)c1NC(=O)c1noc2c1CCCCC2`, 18.3%.
The same measure, in the same setting: under `Cc1cc(SC#N)cc(C)c1NC(=O)CCl` stands -31.6%.
Consider `COc1cccc(-c2cc(NC=O)c3ncc(-c4ccc(C(C)=O)cc4)n3c2)c1`, for which the inhibition was -11.4%.
Same read-out and setting: then `Cc1ccc(NC(=O)CSc2sc3c(O)cc(=O)[nH]c3c2C#N)c(F)c1`, with -9.48%; and `Cc1ccccc1C(=O)NC1CCN(CC(=O)Nc2ccc(Br)cc2)CC1`, with 15.4%.
On the same count and under the same terms, then `COc1ccc(OCc2nnc3n2N=C(c2ccc(C)cc2)CS3)cc1`, with -1.91%; and `Cc1c(Cl)cccc1NC(=O)CNc1ccccc1F`, with -6.92%; and `O=C(c1ccccc1)N(NC(=O)C(O)(c1ccccc1)c1ccccc1)c1cccc(F)c1`, with 30.2%.
The same measure, in the same setting: under `CC(=O)Nc1cc(-c2cccc(F)c2)cn2c(-c3ccc(S(C)(=O)=O)cc3)cnc12` stands -14.3%.
As for `O=[N+]([O-])c1ccc(N2CCCCC2)nc1N1CCCCC1`, the inhibition was 13.4%.
As to `O=C(NC1CCC(CC2CCC(NC(=O)C(Cl)Cl)CC2)CC1)C(Cl)Cl` (stereo not given), the inhibition was -2.2%.
In the case of `O=C(Nc1ccccc1C(=O)NCCCn1ccnc1)c1ccccc1`, the inhibition is -3.84%.
Still for that read-out and setting: under `Clc1ccc(COc2cccc(CNCc3ccncc3)c2)cc1` stands 26%; under `COc1ccc(NC(=O)/C(Cl)=C(/Cl)S(=O)Cc2ccc(Cl)cc2)cn1` (stereo not given), 89.5% (active).
For `Cc1nc2ccccc2n1/N=C/c1ccc([N+](=O)[O-])s1`, the inhibition is 29.6%.
Still for that read-out and setting: under `CCOc1ccc(CCNC(=O)COC(=O)c2nc(Cl)ccc2Cl)cc1OCC` stands -0.88%.
On the same count and under the same terms, then `CCC(=O)Nc1nnc(SCC(=O)NCCc2ccc(OC)c(OC)c2)s1`, with -15.4%; and `CCOc1ccc(CCNC(=O)COC(=O)c2cc(S(=O)(=O)N3CCOCC3)ccc2F)cc1OCC`, with -4.44%; and `CCOc1cc(/C=C2\C(=N)N3N=C(C)SC3=NC2=O)ccc1OCCOc1cccc(OC)c1`, with 6.87%.
With `CCC(NC(=O)CCl)c1ccc(C)cc1` (stereo not given), the inhibition is -27.2%.
